From PubChem
The list is not random: actives were taken first. Their share in the collection is about 2.4%.
SENP7 block = inhibitors of human SENP7 protease; inhibition, % at 5 µM; 330,000 tested, 1.5% active; recombinant SENP7, Z-RLRGG-aminoluciferin luminescence, 40 min; Q9BQF6;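 active = inhibition above about 50% at the single test dose, limit read from the data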
SENP6 block = inhibitors of human SENP6 protease; Q9GZR1; Recombinant SENP6 catalytic domain, aminoluciferin luminescence; inhibition, % at 10 µM; 330,000 tested, 1.8% active; AID 2599;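 active = inhibition above about 50% at the single tested dose, limit read from the data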
Target sequence (Q9GZR1 628-1112 limits assumed): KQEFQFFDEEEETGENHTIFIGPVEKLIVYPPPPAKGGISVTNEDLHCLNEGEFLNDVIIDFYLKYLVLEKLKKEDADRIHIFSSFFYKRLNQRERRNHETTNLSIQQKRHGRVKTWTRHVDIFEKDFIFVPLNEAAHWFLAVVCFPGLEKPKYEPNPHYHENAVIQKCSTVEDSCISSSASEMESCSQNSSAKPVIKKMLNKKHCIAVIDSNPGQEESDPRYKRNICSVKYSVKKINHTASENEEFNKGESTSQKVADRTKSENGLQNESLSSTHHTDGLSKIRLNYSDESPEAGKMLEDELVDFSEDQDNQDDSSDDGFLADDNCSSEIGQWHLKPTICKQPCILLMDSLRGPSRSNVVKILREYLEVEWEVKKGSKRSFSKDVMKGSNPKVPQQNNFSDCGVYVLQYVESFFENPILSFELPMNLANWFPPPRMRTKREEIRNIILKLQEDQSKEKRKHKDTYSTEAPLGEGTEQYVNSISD
SENP8 block-1 = SENP8 (human) protease inhibition; 360,000 tested, 0.64% active; recombinant SENP8, Nedd8 substrate fluorescence; inhibition, % at 20 µM; Q96LD8; in the data active = inhibition mostly above about 40%, no sharp cut-off; inactive = mostly below about 27%
SENP8 block-2 = blocks the human protease SENP8; Q96LD8; purified SENP8, Z-RLRGG-aminoluciferin cleavage, luminescence; inhibition, % at 10 µM; 330,000 tested, 1.2% active; in the data active = inhibition above about 50%
Platelet DG rel = modulates dense granule release in human platelets; human platelet-rich plasma, SFLLRN dense granule ATP release, luminescence; inhibition, %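 (compounds screened at 7.5 µM in platelet-rich plasma)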; 300,000 tested, 0.22% active; AID 1663;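 active = mean replicate score, as percent of positive control, at or above 50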
SENP8 conf = confirmation of human SENP8 protease inhibitors; shares compounds with SENP7 block; Recombinant SENP8, Z-RLRGG-aminoluciferin luminescence, 60 min; inhibition, % at 12.5 µM; 6,200 tested, 40% active; AID 488912;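 active = mean inhibition across replicates above about 50%, limit read from the data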
SENP6 confirm = confirmation of human SENP6 protease inhibitors; shares compounds with SENP7 block; recombinant SENP6, Z-RLRGG-aminoluciferin luminescence; inhibition, % at 12.5 µM; 6,200 tested, 58% active; AID 488915
SENP7 confirm = human SENP7 inhibition, confirmed | shares compounds with SENP7 block | recombinant SENP7, Z-RLRGG-aminoluciferin luminescence, 40 min | inhibition, % at 12.5 µM | 6,200 tested, 69% active | AID 488917
Casp3 SENP sel = selectivity test for SENP inhibitors: human caspase-3 inhibition. AID 488918. shares compounds with SENP7 block. inhibition, % at 12.5 µM. purified caspase-3, Z-DEVD-aminoluciferin luminescence, 60 min. 6,200 tested, 60% active;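 active = mean inhibition above about 50%, limit read from the data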
Luc interf = interferes with luciferase luminescence in SENP counter-screen; shares compounds with SENP7 block; Pre-incubated SENP8/Z-RLRGG-aminoluciferin, luciferase luminescence interference; 6,200 tested, 39% active; inhibition, % at 12.5 µM;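 active = mean inhibition above about 50% when retested at one dose, limit read from the data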
Numbers stand for hits; - = inactive; . = not tested or not shown.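 The calls were made as follows, unless noted: active = mean inhibition above about 50% in the one-dose retest (limit read from the data); inactive = the rest.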

SMILES | SENP7 block | SENP6 block | SENP8 block-1 | SENP8 block-2 | Platelet DG rel | SENP8 conf | SENP6 confirm | SENP7 confirm | Casp3 SENP sel | Luc interf
Cc1ccc2c(c1)N=C(c1ccc(Cl)cc1)CO2 | 98 | 96 | - | 95 | - | 83 | 82 | 85 | 80 | 57
Fc1ccc(-c2nnc(-c3ccc(F)cc3)o2)cc1 | 60 | 52 | - | - | - | - | - | - | - | -
Cc1ccc(C)c(NC(=O)c2cc3ccccn3n2)c1 | - | 56.1 | - | - | - | - | - | 73.6 | 71.8 | 59.5
CCOC(=O)c1sc(NC(=O)Nc2ccccc2Cl)cc1C | 99 | 95 | - | 95 | - | 95 | 96 | 100 | 89 | -
O=C(/C=C\Nc1cccc(F)c1)c1ccc2c(c1)OCO2 | 96 | 94 | - | 56 | - | 79 | 87 | 92 | 84 | -
Cc1ccc(-n2nc3ccc(N)cc3n2)cc1C | - | 91.5 | - | 81.6 | - | - | 94.0 | 101.3 | 82.4 | 52.3
c1ccc(-c2nccc(-c3ccc4c(c3)OCO4)n2)cc1 | - | - | - | - | - | . | . | . | . | .
CC(C)Oc1ccc(C(=O)Nc2ccc([N+](=O)[O-])cc2)cc1 | 86 | 61 | - | - | - | - | - | - | - | -
N#Cc1c(NC(=O)COC(=O)c2ccc(F)cc2)sc2c1CCC2 | 51 | - | - | - | - | - | - | - | - | -
COc1ccc(Cl)cc1C(=O)Nc1cccnc1Cl | - | - | - | - | - | . | . | . | . | .
O=C(Nc1ccc(-c2cn3ccccc3n2)cc1)c1ccco1 | 59 | 71 | - | - | - | 59 | 58 | 85 | 79 | 69
COc1ccc2cc3cc(C(=O)N(C)C4CCCCC4)oc3nc2c1 | 61 | 60 | - | 52 | - | - | - | - | - | -
C/C(CC(C)C)=N\NS(=O)(=O)c1ccc(C)c([N+](=O)[O-])c1 | - | 85 | - | - | - | - | - | - | - | -
Clc1ccc(-n2nnc(-c3cccnc3Cl)n2)cc1Cl | 57 | - | - | - | - | - | - | - | - | -
Cc1ccc(N(C(=O)CNC(=O)c2ccco2)C(C(=O)NC2CCCC2)c2cccnc2)c(C)c1 (configuration not stated) | - | - | - | - | - | . | . | . | . | .
C(=C\c1ccccc1)/C=N/N1CCN(c2ccccn2)CC1 | 56 | 74 | - | - | - | - | 52 | - | 62 | -
CCS(=O)(=O)c1ccc2oc(Nc3ccccc3C)nc2c1 | 79 | 81 | - | 69 | - | 82 | 81 | 97 | 92 | 84
O=S1(=O)N[C@@H](Cc2ccccc2)COc2cc(N3CCC[C@@H]3CO)ccc21 | . | . | - | . | . | . | . | . | . | .
CCCCCCCN1C(Nc2ccccc2)=NC[C@@H]1CC(C)C | - | - | - | - | - | . | . | . | . | .
Cc1ccnc(Nc2nc(-c3ccccc3)cs2)c1 | 85.4 | 90.4 | - | 80.5 | - | - | 64.5 | 84.6 | - | -
O=C1/C(=C\c2cccs2)Sc2ccc3ccccc3c21 | 98 | 92 | - | 88 | - | - | 50 | 80 | 78 | -
Cc1ccc(Cl)cc1NC(=S)N(CCCN1CCOCC1)Cc1ccco1 | - | - | - | - | - | . | . | . | . | .
CC(C)CC1C(=O)N(Cc2cn(CCC3OCCO3)nn2)CCS(=O)(=O)N1Cc1ccc(-c2ccc(F)nc2)cc1 (configuration not stated) | . | . | - | . | . | . | . | . | . | .
COc1nccnc1NS(=O)(=O)c1ccc(N=Cc2c(C)[nH]n(-c3ccc(Cl)cc3)c2=O)cc1 | - | - | . | - | - | . | . | . | . | .
Cn1c(O)c(N=Nc2nc(-c3ccccc3)cs2)c2ccccc21 | 59 | - | - | - | - | - | - | - | - | -
SMILES | SENP7 block | SENP6 block | SENP8 block-1 | SENP8 block-2 | Platelet DG rel | SENP8 conf | SENP6 confirm | SENP7 confirm | Casp3 SENP sel | Luc interf
c1ccc(-c2cn3nc4c(nc3n2)CCCC4)cc1 | - | 50 | - | - | - | 86 | 94 | 96 | 94 | -
CCOc1ccc(NC(=O)Nc2cccn(Cc3ccccc3)c2=O)cc1 | - | - | - | - | - | . | . | . | . | .
N=C1/C(=C/c2cccs2)C(=O)N=C2SN=C(SCc3ccccc3)N12 | - | 66 | - | - | - | - | 59 | - | - | -
CC(NS(=O)(=O)c1cc(C(F)(F)F)ccc1Cl)C(=O)N(C)C1CCN(C)CC1 (configuration not stated) | - | - | - | - | . | . | . | . | . | .
Cn1cncc1C#Cc1ccc2cc(C3(O)CCCCC3)oc(=O)c2c1 | - | - | - | - | . | . | . | . | . | .
Clc1ccc(CSc2nnc(-c3ccc4c(c3)OCO4)o2)cc1 | - | - | - | - | - | . | . | . | . | .
COc1cccc(OC)c1OCCCN1CCC(Cc2ccccc2)CC1 | - | - | - | - | - | . | . | . | . | .
Nc1c(Cl)cc2c(c1Br)Cc1ccccc1-2 | . | . | - | . | . | . | . | . | . | .
Cc1ccc(CNc2nc(C)cs2)cc1 | - | - | - | - | - | . | . | . | . | .
CN=C1S/C(=C\c2ccc(O)c(Br)c2)C(=O)N1C | 100 | 97 | - | 97 | - | 99 | 100 | 102 | 98 | 80
Brc1ccc(-c2noc(C3CCCCC3)n2)cc1 | - | - | - | - | - | . | . | . | . | .
O=C1/C(=C/c2cccc(F)c2)Oc2cc(O)ccc21 | - | 52 | - | - | - | 70 | 64 | 81 | - | -
Cc1cccc(Nc2nc(-c3cccs3)cs2)n1 | 81 | 90 | - | 89 | - | - | 96 | 102 | 76 | 87
Cc1ccc2nc(N3C(=O)CNC3=S)sc2c1 | 89.0 | 94.2 | - | 91.3 | - | - | 92.5 | 100.3 | 94.6 | -
Cc1cc(NC(=O)Cn2cnc3sc(C)c(C)c3c2=O)no1 | - | - | - | - | . | . | . | . | . | .
O=C(CN1CCN(S(=O)(=O)c2cccc(Br)c2)CC1)N1CCCCC1 | - | - | - | - | . | . | . | . | . | .
COc1ccc(-n2nc3ccc(N)cc3n2)cc1Cl | 58.5 | 85.7 | - | 88.1 | - | - | 80.9 | 95.0 | 56.6 | -
COC(=O)c1ccc(C(=O)N=c2sccn2C)cc1 | 52 | 55 | - | - | - | - | - | 76 | 78 | -
CC1(c2ccc(OC(F)F)cc2)NC(=O)N(CC(=O)c2ccc3c(c2)OCO3)C1=O (configuration not stated) | - | - | - | - | - | . | . | . | . | .
O=C1CC(c2ccccc2)c2cccc(F)c21 (configuration not stated) | - | - | - | - | - | . | . | . | . | .
O=C(CSc1ccccn1)c1ccc2c(c1)OCO2 | 73 | 84 | - | 54 | - | - | 70 | 92 | 84 | 75
Cc1nnc(SCC(=O)c2c[nH]c3ccccc23)n1C1CC1 | - | - | - | - | . | . | . | . | . | .
